# From PubChem BioAssay (Tox21)
# Calls of active or inactive are those of the source. Calls follow the shape of the full dose curve.
# Target: Acetylcholinesterase (Homo sapiens) (UniProt P22303)
# Assay: Acetylcholinesterase (AChE) small molecule antagonists: enzyme-based qHTS assay with human liver microsomes (AID 1347399); also: nearly all actives have a fitted effect of over 60% in size
# Details: Potency: qHTS inhibition; outcome: qHTS inhibition; series mostly up to 115 µM; activity change, negative = inhibition: at the top concentration
# Outline: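 Recombinant human AChE (50 mU/mL in the enzyme mix) and human liver microsomes (0.25 mg/mL final) were preincubated with compound and NADPH (0.25 mg/mL final) for 30 min at 37 C. Acetylthiocholine/DTNB was then added; thiocholine was read colorimetrically after 10 min at room temperature.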
# % is scaled to controls: 0 for no effect and ±100 for the full control effect.
# Sequence of Acetylcholinesterase (Homo sapiens) (P22303 whole entry, looked up): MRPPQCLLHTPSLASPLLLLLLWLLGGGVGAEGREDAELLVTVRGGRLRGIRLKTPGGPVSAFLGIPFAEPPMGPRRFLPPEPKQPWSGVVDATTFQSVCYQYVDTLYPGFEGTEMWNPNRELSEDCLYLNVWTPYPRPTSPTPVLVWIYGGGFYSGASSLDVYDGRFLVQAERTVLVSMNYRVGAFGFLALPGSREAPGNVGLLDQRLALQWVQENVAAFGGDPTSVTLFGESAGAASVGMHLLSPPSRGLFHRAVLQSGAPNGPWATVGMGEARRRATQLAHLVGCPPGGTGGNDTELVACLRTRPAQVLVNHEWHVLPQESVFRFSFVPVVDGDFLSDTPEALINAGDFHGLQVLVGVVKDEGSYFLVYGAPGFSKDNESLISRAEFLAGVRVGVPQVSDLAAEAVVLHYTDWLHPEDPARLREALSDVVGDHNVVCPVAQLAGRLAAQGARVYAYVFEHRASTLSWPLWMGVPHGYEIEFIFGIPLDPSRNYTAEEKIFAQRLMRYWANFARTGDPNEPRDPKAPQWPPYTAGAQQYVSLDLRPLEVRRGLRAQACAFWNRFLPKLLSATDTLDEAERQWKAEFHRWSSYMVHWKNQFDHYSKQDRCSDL
Compound,"activity change, negative = inhibition",outcome
CN(C)[C@@H](CCOc1cccc2ccccc12)c1ccccc1,0% [at 53 µM] (inactive),
CSc1ccc(Oc2ccc(S(N)(=O)=O)cc2CN(C)C)cc1C,-0.283% (inactive),
CCN(CC)CCOC(=O)C(Cc1cccc2ccccc12)CC1CCCO1 (centres undefined),0.84% [at 53 µM] (inactive),
O=[N+]([O-])C1(Br)COCOC1,-11.2% (inactive),
Cc1ccc(O)c(O)c1,-6.33% (inactive),
CC(C)NCC(O)c1ccc2ccccc2c1 (centres undefined),0% [at 53 µM] (inactive),
O=[N+]([O-])c1ccc(O/N=C/c2cc(Br)c(O)c(Br)c2)c([N+](=O)[O-])c1,40.7% (inactive),
CC(C)COCC(CN(Cc1ccccc1)c1ccccc1)N1CCCC1 (centres undefined),1.02% [at 53 µM] (inactive),
CC(C)(Cc1c[nH]c2ccccc12)NCC(O)COc1ccccc1C#N (centres undefined),0.231% [at 53 µM] (inactive),
CCO[C@@H]1O[C@H](C(COCc2ccccc2)OCc2ccccc2)[C@H](OCc2ccccc2)[C@H]1O (some centres undefined),-1.19% [at 53 µM] (inactive),
Cc1nc(-c2ccc(OCC(C)C)c(C#N)c2)sc1C(=O)O,-4.2% [at 53 µM] (inactive),
COc1cc(S(=O)(=O)O)c(C)cc1N=Nc1c(O)ccc2cc(S(=O)(=O)O)ccc12,11.4% (inactive),
CNC(=O)c1ccccc1Sc1ccc2c(/C=C/c3ccccn3)n[nH]c2c1,-1.48% [at 53 µM] (inactive),
CN(C[C@@H](CC[N+]12CCC(C3CCCCC3)(CC1)CC2)c1ccc(Cl)c(Cl)c1)C(=O)c1cc(C(F)(F)F)cc(C(F)(F)F)c1,,inactive
CCOC(=O)COc1ccc2c(c1)CC(NCC(O)c1cccc(Cl)c1)CC2 (centres undefined),0.0836% (inactive),
CC(C)(COC(=O)c1ccccc1)COC(=O)c1ccccc1,-1.83% (inactive),
N#CSc1ccc(N)c([N+](=O)[O-])c1,4.13% (inactive),
CNC(=O)c1cnn(-c2nc(N)c3ncn([C@@H]4O[C@H](CO)[C@@H](O)[C@H]4O)c3n2)c1,0.185% [at 53 µM] (inactive),
CC1(C)S[C@@H]2[C@H](N=CN3CCCCCC3)C(=O)N2[C@H]1C(=O)O,-1.32% [at 53 µM] (inactive),
CC1(C)CCC(C)(C)c2cc(NC(=O)c3ccc(C(=O)O)cc3)ccc21,-0.292% [at 53 µM] (inactive),
Cc1ccsc1/C=C/C1=NCCCN1C,0.356% [at 53 µM] (inactive),
CN1CCN(Cc2cc(-c3ccc4[nH]c(=O)oc4c3)co2)[C@@H](c2ccc(F)cc2)C1,0.067% (inactive),
CC(=O)Nc1ccc(S(=O)(=O)Nc2cc(C)on2)cc1,-0.978% [at 53 µM] (inactive),
Oc1cc2ccccc2c2ccccc12,0.104% (inactive),
